Sampled rows, rich in hits. Any-hit rate of the full collection: about 4.5%.
hgDAF12 agonist: agonists of H. glycines DAF-12 nuclear receptor; actives 1.8% (n = 370,000); AID 687014; HEK293 GAL4-hgDAF12 UAS-luciferase reporter, agonist luminescence; normalized to butyrate control; activation, % at 6.8 µM;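 active = activation above a cutoff set at the mean of all screened compounds plus 3 SD, cut at about 10% in these data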;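 also: 0% = DMSO wells and 100% = sodium butyrate wells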
DAX1 inh-1: inhibitors of DAX1 repression of SF-1 activated StAR promoter; AID 652010; inhibition, % at 6.8 µM; HEK293T StAR-luciferase reporter, SF-1/DAX-1 repression relief; actives 1.1% (n = 370,000);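 active = inhibition above the mean over all tested compounds plus 3 SD, cut at about 3.6% in these data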;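 also: 0% = DAX-1 cells with DMSO and 100% = cells lacking DAX-1 with DMSO; higher inhibition means more luminescence from relief of DAX-1 repression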
hcDAF12 agonist: activates DAF-12 receptor from parasite H. contortus. actives 1.4% (n = 370,000). HEK293 hcDAF-12 lit1-tk-luc reporter, luminescence; 0% DMSO, 100% Δ7-dafachronic acid. activation, % at 6.8 µM;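 active = activation above the mean of all tested compounds plus 3 SD, cut at about 5.5% in these data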;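 also: 100% = response to 3 µM Δ7-dafachronic acid high control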
DAX1 inh-2: NR0B1 (DAX1) inhibition | HEK293 Gal4-DAX1 luciferase reporter, luminescence | P51843 | actives 0.99% (n = 340,000) | inhibition, % at 6.75 µM;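 active = inhibition above the mean over all tested compounds plus 3 SD, cut at about 4.2% in these data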;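 also: 0% = DAX1-transfected cells with DMSO and 100% = empty-vector control cells with DMSO; inhibition shows as a rise in luminescence from relieved DAX1 repression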
Target sequence (P51843 207-470 limits assumed): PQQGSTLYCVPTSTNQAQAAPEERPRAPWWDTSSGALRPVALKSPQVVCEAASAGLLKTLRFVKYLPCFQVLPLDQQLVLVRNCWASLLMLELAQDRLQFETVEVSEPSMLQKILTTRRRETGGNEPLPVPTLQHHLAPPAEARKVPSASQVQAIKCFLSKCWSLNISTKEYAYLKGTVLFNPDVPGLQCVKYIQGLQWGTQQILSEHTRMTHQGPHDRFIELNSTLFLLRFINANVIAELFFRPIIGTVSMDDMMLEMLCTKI
ssDAF12 agonist: activates DAF-12 receptor from parasite S. stercoralis; activation, % at 6.8 µM; HEK293 ssDAF-12/GRIP1 lit1-tk-luc reporter, luminescence; % of 3 µM dafachronic acid response; actives 1% (n = 370,000);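 active = activation above the mean over all tested compounds plus 3 SD, cut at about 0.9% in these data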;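 also: 0% = DMSO-only wells and 100% = 3 µM delta7-dafachronic acid wells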
GAA850 FXN act: increases GAA850 frataxin promoter reporter activity; HEK293 lucGAA850 FXN promoter luciferase reporter, 24 h; percent of 10 µM SAHA response; AID 540364; activation, % at 6 µM; actives 0.56% (n = 360,000);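 active = activation above the average of all compounds screened plus 3 SD, cutoff fixed separately per campaign, cut at about 7.5% in these data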;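 also: 0% = DMSO wells and 100% = 10 µM SAHA wells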
DAX1 conf: NR0B1 (human) inhibition, confirmation; inhibition, % at 6.8 µM; shares compounds with DAX1 inh-1; HEK293T StAR-promoter luciferase reporter, SF-1/DAX-1 repression; actives 87% (n = 2,400);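 active = inhibition above the average of every tested compound plus 3 SD, cut at about 3.8% in these data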;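 also: 0% = DAX-1 cells with DMSO and 100% = no DAX-1 control cells with DMSO; active compounds raise luminescence by relieving repression of the StAR reporter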
SF1 mutant ctr: nonselective inhibitor or artifact in SF-1 mutant DAX1 counter-screen; shares compounds with DAX1 inh-1; HEK293 StAR-luciferase, SF-1 AF2 mutant, luminescence; inhibition, % at 6.8 µM; AID 652136; actives 78% (n = 2,400);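 active = inhibition above the mean of all tested compounds plus 3 SD, cut at about 3% in these data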;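 also: 0% = DAX-1 transfected cells with DMSO and 100% = cells without DAX-1 with DMSO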
LXR ag: LXR-beta agonism as hcDAF-12 counter-screen; shares compounds with hcDAF12 agonist; HEK293 Gal4-LXR tk-luc reporter, luminescence, 24 h; normalized: DMSO 0%, positive control 100%; activation, % at 6.8 µM; 3,400 tested, under 10 active; AID 743027;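 active = mean percent activation of the reporter above a cutoff set as the average over tested compounds plus their standard deviation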
Target sequence (P55055 whole entry, looked up, the tested form may be a part): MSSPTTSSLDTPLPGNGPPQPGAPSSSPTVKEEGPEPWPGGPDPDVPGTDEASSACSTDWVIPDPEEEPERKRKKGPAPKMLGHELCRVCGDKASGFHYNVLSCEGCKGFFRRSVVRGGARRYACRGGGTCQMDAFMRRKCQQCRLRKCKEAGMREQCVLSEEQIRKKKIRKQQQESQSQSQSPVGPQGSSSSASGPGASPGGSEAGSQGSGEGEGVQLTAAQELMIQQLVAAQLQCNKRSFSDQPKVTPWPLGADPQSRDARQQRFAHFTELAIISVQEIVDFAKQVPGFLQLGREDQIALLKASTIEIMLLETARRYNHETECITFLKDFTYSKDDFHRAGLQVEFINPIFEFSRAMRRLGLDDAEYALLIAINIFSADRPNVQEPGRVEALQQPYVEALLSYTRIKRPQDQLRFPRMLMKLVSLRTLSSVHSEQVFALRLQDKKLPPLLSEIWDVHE
hcDAF12 ag: confirmation of H. contortus DAF-12 agonists; shares compounds with hcDAF12 agonist; HEK293 hcDAF-12 lit1-tk-luc reporter, luminescence; % of Δ7-dafachronic acid response; activation, % at 6.8 µM; actives 61% (n = 3,400);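 active = mean activation across triplicate tests above the threshold derived from the earlier primary screen, cut at about 5.5% in these data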;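 also: 0% = DMSO only wells and 100% = 3 µM Δ7-dafachronic acid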
hgDAF12 ag: hgDAF-12 agonism, confirmation assay; shares compounds with hgDAF12 agonist; HEK293 GAL4-hgDAF12 luciferase reporter, agonist mode; percent of butyrate response; activation, % at 6.8 µM; actives 80% (n = 3,300);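 active = mean activation over triplicate wells above the hit cutoff derived from the earlier primary screen, cut at about 11% in these data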;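 also: 0% = DMSO low control and 100% = 2 mM sodium butyrate high control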
LXR ag 2: activates human LXR-beta, counter-screen for DAF-12 agonists | AID 743051 | shares compounds with hgDAF12 agonist | HEK293 Gal4-LXR luciferase reporter, 24 h | 3,300 tested, under 10 active | activation, % at 6.8 µM;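 active = mean activation of the triplicate above a set limit carried over from the primary screen, none filed active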
The depositor's hits bear a star; x = no result shown; ! = repeats disagree.

SMILES | hgDAF12 agonist | DAX1 inh-1 | hcDAF12 agonist | DAX1 inh-2 | ssDAF12 agonist | GAA850 FXN act | DAX1 conf | SF1 mutant ctr | hgDAF12 ag | LXR ag 2 | others
CS(=O)(=O)N1c2ccccc2C[C@H]1Cc1cc2ccccc2o1 | 0.7 | x | 1.4 | x | -0.1 | x | x | x | x | x
CC(NC(=O)Cn1ccsc1=N)C12CC3CC(CC(C3)C1)C2 (configuration not stated) | 0.2 | 0.6 | -1.2 | 1.9 | -1.2 | 1.9 | x | x | x | x
Nc1nonc1-c1noc(COc2ccccc2Cl)n1 | 7.5 | 3.0 | 4.7 | 2.0 | 0.7 | 4.0 | x | x | x | x
CCCCNC(=O)C[C@@H]1C[C@@]2(C(=O)OC)CCCCC=C2N(Cc2ccc(Cl)cc2Cl)C1=O | -1.2 | -0.7 | -0.7 | x | -0.9 | x | x | x | x | x
Cc1ccccc1C(=O)Nc1nnc(-c2ccco2)s1 | 16.1* | 5.2* | 9.4* | -0.9 | 1.1* | 1.2 | 9.0* | 4.1* | 12.2* | 0.7 | LXR ag=1.4;hcDAF12 ag=8.2*
C=CCNC(=O)Nc1ccc2c(c1)[C@@]1(CC(=O)N(CC(C)C)C1c1ccccc1)C(=O)N2C (some centres not stated) | -1.4 | 1.9 | 0.4 | x | -0.9 | x | x | x | x | x
CCCCC[C@@H]1[C@H]2[C@H]3C(=O)N(c4ccccc4)C(=O)[C@H]3CC(=O)[C@H]2[C@H](c2ccccc2)N1S(=O)(=O)c1ccc(C)cc1 | 0.5 | 3.6 | 1.0 | x | -0.6 | x | x | x | x | x
CSc1ccc(/C=N/Nc2ccc(Cl)c(C(=O)O)c2)cc1 | 14.3* | 6.7* | 4.7 | 1.4 | 0.1 | 4.8 | 17.1* | 5.9* | 28.7* | 1.0
CCCCCc1nnc(NC(=O)C2=COCCO2)s1 | 19.9* | 11.2* | 9.0* | 3.1 | 1.9* | 2.2 | 10.2* | 5.0* | 14.2* | 0.6 | LXR ag=0.6;hcDAF12 ag=8.0*
O=C(CCCc1ccccc1)Nc1ccc2c(c1)OCCO2 | 22.3* | 6.1* | 8.2* | 0.5 | 0.8 | 4.5 | 9.0* | 4.9* | 15.1* | 0.9 | LXR ag=1.2;hcDAF12 ag=9.1*
COC(=O)CSc1ncnc2c1sc1nc(N3CCOCC3)c3c(c12)CCCC3 | -1.9 | 0.0 | -0.9 | 1.8 | -0.9 | 1.5 | x | x | x | x
CC(C)C[C@H](NC1(C(=O)NC2CCCCC2)CCN(C)CC1)C(=O)NCC(c1ccccc1)c1ccccc1 | 3.5 | x | 1.3 | x | -0.7 | x | x | x | x | x
CCCCNc1c(-c2ccc(SC(C)CC)cc2)nc2ccccn12 (configuration not stated) | 10.9* | 5.3*! | 6.7*! | 1.7 | 2.6*! | 7.4 | 6.3* | 3.4* | 15.5* | 0.7 | LXR ag=1.3;hcDAF12 ag=5.1
CC1(c2nnnn2-c2ccc(F)cc2)CCCC(=O)N1CCc1c[nH]c2ccccc12 (configuration not stated) | -2.3 | 0.5 | -0.3 | x | 0.3 | x | x | x | x | x
O=C(Nc1ccc(NC(=O)c2ccco2)nc1)c1ccco1 | 14.9* | 5.9* | 3.0 | -0.9 | -0.3 | 1.1 | 10.2* | 2.9* | 12.9* | 0.7
CC(=O)c1ccc(NC(=O)NC2CCCCCCC2)cc1 | 14.2* | 11.9* | 4.9 | 2.3 | -0.5 | 4.8 | 12.8* | 7.4* | 15.9* | 0.6
O=C(/C=C/c1ccccc1)Nc1ccc2c(c1)OCCO2 | 17.8* | 7.4* | 4.4 | -0.6 | 0.7 | 0.3 | 14.1* | 6.5* | 23.1* | 1.2
CCN(CC)CCCNC(=O)CSc1nnc(-c2ccncc2)n1-c1ccc(OC)cc1 | -0.3 | 0.9 | -2.4 | x | -0.5 | x | x | x | x | x
COc1ccc(-c2csc(Nc3ccc(C)cn3)n2)cc1OC | 2.6 | 0.3 | -2.4 | 0.8 | -1.4 | 4.0 | x | x | x | x
C/C(CC(=O)Nc1ccc2c(c1)OCCO2)=N\NC(=O)c1ccccn1 | 15.4* | 6.4* | 6.2* | 0.8 | 0.3 | 2.3 | 1.0 | -0.6 | 6.6 | 0.1
C/C(=N\NC(=O)c1nn(C)c(C)c1Br)c1ccc(NC(=O)c2ccoc2C)cc1 | 19.9* | 5.5* | 8.5* | -0.2 | 0.1 | 3.0 | 2.7 | 1.2 | 2.2 | 0.0 | LXR ag=-0.5;hcDAF12 ag=-2.1
Cc1ccc(/C=N/Nc2ccc(C(=O)O)cc2)o1 | 16.2* | 4.6* | 6.3* | 3.3 | 0.6 | 4.0 | 8.4* | 6.6* | 12.8* | 0.4
Nn1c(SCC(=O)Nc2ccc(C(=O)O)cc2)nnc1-c1ccco1 | 2.9 | -0.1 | -0.8 | x | -1.0 | x | x | x | x | x
CC(=O)c1cccc(NC(=O)c2cc(C(C)C)on2)c1 | 16.6* | 5.2* | 5.1 | 0.3 | -0.5 | 1.6 | 10.7* | 8.0* | 10.5* | 0.6
CC(=O)c1ccc(NC(=O)Nc2ccc(Cl)cc2)cc1 | 14.9* | 6.5* | 7.1* | 1.9 | 0.0 | 2.7 | 6.6* | 5.8* | 16.4* | 0.5 | LXR ag=0.8;hcDAF12 ag=7.4*
CN(C)CCNc1ccc(CO)c2sc3ccc(O)cc3c(=O)c12 | -7.8 | -5.4 | 0.7 | -4.4 | -0.3 | -4.4 | x | x | x | x
CC1(C)CC(=O)C(C#N)=C(NCCCO)C1 | -2.6 | 1.4 | -1.2 | -0.3 | -1.1 | -1.8 | x | x | x | x
COc1ccc(N2CCN(CCCNC(=O)CCc3cccc(Cl)c3)CC2)cc1 | 3.0 | 0.3 | 1.0 | x | -0.8 | x | x | x | x | x
O=C(Nc1nc2c(s1)COc1ccccc1-2)c1cccs1 | 14.7* | 11.9* | -0.4 | 4.8* | -1.6 | 0.9 | 8.8* | 9.4* | 7.4 | 0.2
COc1cc(SC)ccc1C(=O)Nc1ccc2c(c1)OCO2 | 19.9* | 7.8* | 8.9* | 9.4* | 1.4* | 4.6 | 9.7* | 6.2* | 16.1* | 1.0 | LXR ag=1.6;hcDAF12 ag=6.3*

From PubChem
